Screens from PubChem.
In the library only some 1.7% were active in any assay of this set; here they are far more common.
LYPLA1 counter: LYPLA1 inhibitors, primary screen, counter-screen for PME1 inhibitor project, biochemical, fluorescence polarization, FP-Rh probe ABPP; Acyl-protein thioesterase 1 (Homo sapiens), O75608; AID 2174, 2009; recombinant LYPLA1; inhibition, % at 5.9 µM; 320,000 tested, 0.16% active;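 active = inhibition above the mean of all tested compounds plus 3 SD, set per campaign, cut at about 14% in these data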;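 also: inhibitors block serine hydrolase probe labeling of LYPLA1 so polarization falls; 0% = enzyme with DMSO and 100% = wells lacking LYPLA1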
PREPL inhibitor: PREPL enzyme inhibitors, primary screen, biochemical, fluorescence polarization; AID 2751, 2010; 320,000 tested, 0.68% active; recombinant PREPL, fluorescence polarization activity-based probe; inhibition, % at 5.96 µM; in the data active = inhibition above about 43%;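 also: 0% = enzyme with DMSO and 100% = wells lacking enzyme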
LYPLA2 inh: LYPLA2 inhibitors, primary screen, counter-screen for PME1 inhibitor project, biochemical, fluorescence polarization, FP-Rh probe ABPP | inhibition, % at 5.9 µM | AID 2177, 2009 | recombinant LYPLA2 | 320,000 tested, 0.38% active;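 active = inhibition above the screen-wide mean plus 3 SD, limit set per campaign, cut at about 26% in these data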;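 also: 0% = LYPLA2 with DMSO and 100% = wells lacking LYPLA2 enzyme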
Hck-Nef inh: inhibitors of Nef-activated human Hck kinase, primary screen, biochemical, Z-Lyte FRET, 384-well, Hck-YEEI. Recombinant Hck-YEEI plus Nef, Z-Lyte FRET kinase assay. 220,000 tested, 0.68% active. AID 463187, 2010. Tyrosine-protein kinase HCK (Homo sapiens), P08631. inhibition, % at 20 µM;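 active = Hck-Nef kinase inhibition above about 50%, limit read from the data; inactive = inhibition below that limit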;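 also: 0% = DMSO with Hck plus Nef and 100% = Hck alone without Nef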
p97 ATPase inh: inhibitors of human p97 ATPase, primary screen, biochemical; 220,000 tested, 0.42% active; AID 1481, 2009; Transitional endoplasmic reticulum ATPase (Homo sapiens), P55072; recombinant p97 ATPase, Kinase-Glo ATP luminescence, 3 h; inhibition, % at 8 µM; in the data active = inhibition above about 15%;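 also: 0% = DMSO vehicle and 100% = wells lacking enzyme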
Rin1-Abl PPI inh: inhibitors of Rin1-Abl protein binding, primary screen, biochemical, TR-FRET; Tyrosine-protein kinase ABL1 (Homo sapiens) + Ras and Rab interactor 1 (Homo sapiens), …; inhibition, % at 7.35 µM; 360,000 tested, 0.4% active; AID 588664, 2011; in the data active = inhibition above about 5%, passing the limit was not always enough
The depositor's hits bear a star; / = no result given; + = active, no number.

SMILES | LYPLA1 counter | PREPL inhibitor | LYPLA2 inh | Hck-Nef inh | p97 ATPase inh | Rin1-Abl PPI inh
CCc1noc(C)c1C(=O)OCC(=O)Nc1nc(-c2ccc(F)c(F)c2)cs1 | -25.1 | -7.2 | -33.2 | / | / | -2.7
CC(=O)Nc1ccc(S(=O)(=O)N2CCN(c3nc(NC4CCCC4)c4ccccc4n3)CC2)cc1 | -21.6 | 3.6 | -34.2 | 1.9 | 0.5 | 11.4*
Cc1ccc(-c2c(=O)n(OCc3ccccn3)c3ccccc3[n+]2[O-])cc1 | / | / | / | 0.2 | -2.0 | /
CCN(c1ccccc1)S(=O)(=O)c1ccc(Cl)c(NC(=O)COC(=O)c2cc(O)c3ccccc3c2O)c1 | 0.1 | 8.1 | 7.5 | 79.9* | 0.0 | /
O=C(Nc1cccc(S(=O)(=O)N2CCOCC2)c1)C1CC1 | / | 9.3 | / | / | / | 4.0
Nc1ccc(-c2nc3ccc(C(=O)O)cc3s2)cc1 | -0.7 | 10.6 | -2.3 | 114.8* | 2.6 | 0.1
N=C1/C(=C\c2ccc(-c3ccc(C(=O)O)cc3)o2)C(=O)N=C2SC=C(c3ccccc3)N12 | / | / | / | 103.0* | 0.5 | -1.0
O=C(NNS(=O)(=O)c1ccc(F)cc1)c1cc(Cl)ccc1O | / | / | / | / | / | 1.1
COC(=O)CCC(=O)OC1(C)C(=O)C2=CN(CCN3CCOCC3)C(c3ccc(OC)cc3)=CC2=C(Br)C1=O (stereo not given) | 2.6 | 33.2 | 8.7 | 12.4 | / | /
O=C(O)c1ccc2c(c1)C(=O)/C(=C/c1ccccc1)C2=O | 2.3 | 11.6 | 3.7 | 19.4 | 5.3 | -1.1
Cc1ccccc1C(=O)N(C)[C@H]1C[C@H]2c3[nH]c4ccccc4c3CCN2C[C@H]1[C@H](C)O | / | / | / | / | / | -3.4
Cc1cc2c(C)cc(=O)oc2c2c1NCCC2 | -0.4 | 1.3 | 5.5 | 97.5* | 3.3 | -5.3
[O-][n+]1cccc2cccc(O)c21 | / | / | / | / | / | 4.0
Cn1c(=O)c(C(=O)COC(=O)c2cc(-c3ccco3)nc3ccccc23)c(N)n(Cc2ccccc2)c1=O | -22.4 | -24.4 | -47.5 | 61.3* | 3.8 | /
COc1cc2c(cc1OC)C(C)N(C(=O)c1ccc(Cl)c(S(=O)(=O)N3CCCCC3)c1)CC2 (stereo not given) | 1.4 | 0.8 | 5.2 | / | / | 0.1
O=C(CNc1ccc2c(c1)OCO2)N/N=C\c1ccccc1Cl | 2.4 | 50.1* | -1.8 | 7.0 | 3.2 | 4.1
COc1cc2nc(N3CCNCC3)nc(N)c2cc1OC | 3.5 | 7.3 | 4.7 | 2.0 | 5.6 | 8.2*
CC(=O)c1cc(Cc2csc(C(C)=O)c2)cs1 | 2.2 | 52.7* | 8.3 | -0.5 | -2.4 | 1.5
COc1ccc(OCCCC(=O)OCC(=O)NNC(=O)c2ccc([N+](=O)[O-])cc2)cc1 | -1.7 | -0.1 | 1.4 | / | / | 1.4
CCN(CC)CCNc1cccc2sc3ccccc3c(=O)c12 | / | / | / | / | / | -8.4
O=C(c1ccc(Cn2c(=S)[nH]c3ccc(N4CCOCC4)cc3c2=O)cc1)N1CCN(c2ccc(F)cc2)CC1 | 0.6 | 63.3* | 19.5 | -3.7 | 5.4 | 3.8
N=C1C(c2nc(-c3ccc(Cl)cc3)cs2)=C(O)CN1CCCN1CCOCC1 | 4.5 | 56.6* | 3.1 | -4.1 | -4.1 | -1.6
N#Cc1c(NCCCO)nc(-c2ccco2)c2c1CCCC2 | 4.9 | -0.1 | -2.7 | 140.5* | 1.3 | -3.0
COc1ccc(OCC(=O)N(Cc2sccc2C)C2CCS(=O)(=O)C2)cc1 (stereo not given) | -0.6 | 4.9 | 4.0 | / | / | 4.9
O=C(CCc1ccc(O)cc1)c1c(O)cc(O)cc1O | -3.0 | 4.9 | 1.1 | 63.3* | / | 1.7
SMILES | LYPLA1 counter | PREPL inhibitor | LYPLA2 inh | Hck-Nef inh | p97 ATPase inh | Rin1-Abl PPI inh
COc1cccc(CNC(=O)CN2C(=O)COc3ccc(S(=O)(=O)N4CCCCC4)cc32)c1 | -2.6 | 10.3 | 4.4 | / | / | 4.9
COc1ccccc1Oc1c(C)oc2c(CN3CCN(CCO)CC3)c(O)ccc2c1=O | 54.9* | 25.2 | 45.6* | -0.4 | -2.1 | /
N#C/C(=C(/O)c1cccs1)c1nc2ccccc2[nH]1 | 6.3 | 76.7* | 2.1 | 3.6 | 0.1 | -2.5
COc1ccc(NS(=O)(=O)c2cccc(C(=O)NCc3ccccc3CN3CCCC3)c2)cc1 | 1.8 | 14.4 | 4.9 | / | / | 0.8
Cc1ccc(CN2C(=O)N/C(=C\c3ccc(N4CCOCC4)cc3)C2=O)cc1 | 3.0 | 70.7* | 4.9 | 2.1 | 3.0 | -0.1
Cn1c(=O)c2c(nc(-n3ccnc3)n2C)n(C)c1=O | 0.9 | 3.8 | 2.2 | -0.1 | 4.9 | 4.4
CNc1ncnc2c1ncn2[C@@H]1O[C@H](CO)[C@@H](O)[C@H]1O | 0.8 | 2.8 | 3.8 | / | / | -1.8
Cc1cc(C)n2nc(SCC(=O)N/N=C/c3ccccc3F)nc2n1 | -0.5 | 50.0* | -0.4 | -1.1 | 5.4 | -3.4
COc1cc(/C=C2/CCc3ccccc3C2=O)cc(OC)c1OC | 4.5 | 7.4 | 30.1* | 0.5 | -1.6 | -0.9
CCOC(=O)c1sc(N=NC2=C(O)CCCC2=O)c(C(=O)OCC)c1C | -7.0 | 22.1 | -1.8 | 51.4* | 2.2 | 2.5
COc1ccc(C(=O)Nc2cc(Cl)ccc2C(=O)O)cc1 | -5.6 | -9.1 | -14.6 | -3.1 | 7.1 | 1.9
CCn1c(C)nc2cc(C(=O)n3cc(C(=O)c4ccccc4O)cn3)ccc21 | / | / | / | 88.9* | 2.7 | /
COc1ccc(NC(=O)C2(C)CCN2C(=O)C(C)C)cc1F (stereo not given) | / | / | / | / | / | -1.4
O=C1c2ccccc2CN1C(CO)Cc1ccccc1 (stereo not given) | 2.4 | -5.3 | -2.2 | / | / | -2.4
COCCCn1c(=N)c(C(=O)NC2CCCCC2)cc2c(=O)n3ccccc3nc21 | 3.6 | 17.8 | 12.2 | + | -5.6 | 0.0
CC(=O)c1ccc(N2CCN(C(=O)CCS(=O)(=O)c3ccc(C)cc3)CC2)cc1 | 4.9 | 5.8 | 16.6 | -5.3 | -2.9 | -0.3
CCN1CCN(C/C(C)=C/c2ccccc2)CC1 | / | / | / | / | / | -3.0
